The supplement of paper PMC11732987, “Enantioselective OTUD7B fragment discovery through chemoproteomics screening and high-throughput optimisation” (Communications Chemistry, 2025)

Experiments:
Test in all cases: log2 ratio of Biotin-Ahx-Ub-VS probe labelling (fragment/DMSO); higher = less target engagement (more negative = stronger competition), active = hit call of the paper (q ≤ 0.05, log2 ratio ≤ -1)
Conditions in all cases: compound concentration: 200 uM; treatment time: 3 h
USP19 = target: T1, USP19 (UniProt O94966)
T1 sequence (whole entry): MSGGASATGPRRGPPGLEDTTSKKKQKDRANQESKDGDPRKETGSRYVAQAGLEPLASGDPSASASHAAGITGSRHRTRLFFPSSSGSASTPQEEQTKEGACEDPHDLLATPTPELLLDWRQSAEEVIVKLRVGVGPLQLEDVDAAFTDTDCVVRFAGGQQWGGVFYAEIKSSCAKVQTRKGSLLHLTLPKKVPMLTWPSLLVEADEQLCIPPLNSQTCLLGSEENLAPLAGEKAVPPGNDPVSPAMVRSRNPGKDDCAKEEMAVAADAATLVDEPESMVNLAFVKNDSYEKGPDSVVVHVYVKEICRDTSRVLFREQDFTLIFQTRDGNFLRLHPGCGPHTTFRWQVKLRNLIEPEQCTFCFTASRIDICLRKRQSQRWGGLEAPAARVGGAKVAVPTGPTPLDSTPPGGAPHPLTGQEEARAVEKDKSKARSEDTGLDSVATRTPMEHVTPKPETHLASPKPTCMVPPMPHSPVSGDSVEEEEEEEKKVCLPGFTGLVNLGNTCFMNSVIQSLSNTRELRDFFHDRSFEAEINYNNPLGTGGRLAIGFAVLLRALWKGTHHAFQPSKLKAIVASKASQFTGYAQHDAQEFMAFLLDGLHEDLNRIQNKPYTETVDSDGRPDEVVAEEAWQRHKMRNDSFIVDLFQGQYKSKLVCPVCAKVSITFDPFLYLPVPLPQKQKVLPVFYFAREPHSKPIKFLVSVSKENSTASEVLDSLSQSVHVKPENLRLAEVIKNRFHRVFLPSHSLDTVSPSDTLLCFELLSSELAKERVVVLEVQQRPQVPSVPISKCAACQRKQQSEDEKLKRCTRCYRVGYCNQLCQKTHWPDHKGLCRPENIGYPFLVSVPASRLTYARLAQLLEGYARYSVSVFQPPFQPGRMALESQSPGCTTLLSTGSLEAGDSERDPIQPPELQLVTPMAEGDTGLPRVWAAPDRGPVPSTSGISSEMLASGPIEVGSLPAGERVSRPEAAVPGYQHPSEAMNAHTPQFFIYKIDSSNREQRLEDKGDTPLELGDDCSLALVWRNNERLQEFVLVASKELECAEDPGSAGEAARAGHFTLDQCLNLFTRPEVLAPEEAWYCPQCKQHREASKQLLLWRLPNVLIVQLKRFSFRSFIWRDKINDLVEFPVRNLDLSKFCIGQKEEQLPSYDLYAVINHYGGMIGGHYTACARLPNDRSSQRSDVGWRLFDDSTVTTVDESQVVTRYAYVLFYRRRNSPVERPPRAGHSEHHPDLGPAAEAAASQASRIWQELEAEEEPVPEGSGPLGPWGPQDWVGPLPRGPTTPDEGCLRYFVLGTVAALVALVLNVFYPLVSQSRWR
Summary of the method: (§1)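 Fragment (200 µM) or vehicle was incubated for 3 h with triplicate HEK293T lysate samples of 495 µg, which were then treated with Biotin-Ahx-Ub-VS at 0.5 µM final for 1 h. Labelled DUBs were enriched on NeutrAvidin, digested with LysC and trypsin, and analysed by diaPASEF LC-MS/MS. Values are average log2 fragment/vehicle ratios from an unpaired t-test on global-median-normalised Spectronaut label-free quantities, using proteins with ≥2 unique peptides.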

USP24 = USP24 (UniProt Q9UPU5)
Summary of the method: as §1

USP25 = target: T2, USP25 (UniProt Q9UHP3)
T2 sequence (whole entry): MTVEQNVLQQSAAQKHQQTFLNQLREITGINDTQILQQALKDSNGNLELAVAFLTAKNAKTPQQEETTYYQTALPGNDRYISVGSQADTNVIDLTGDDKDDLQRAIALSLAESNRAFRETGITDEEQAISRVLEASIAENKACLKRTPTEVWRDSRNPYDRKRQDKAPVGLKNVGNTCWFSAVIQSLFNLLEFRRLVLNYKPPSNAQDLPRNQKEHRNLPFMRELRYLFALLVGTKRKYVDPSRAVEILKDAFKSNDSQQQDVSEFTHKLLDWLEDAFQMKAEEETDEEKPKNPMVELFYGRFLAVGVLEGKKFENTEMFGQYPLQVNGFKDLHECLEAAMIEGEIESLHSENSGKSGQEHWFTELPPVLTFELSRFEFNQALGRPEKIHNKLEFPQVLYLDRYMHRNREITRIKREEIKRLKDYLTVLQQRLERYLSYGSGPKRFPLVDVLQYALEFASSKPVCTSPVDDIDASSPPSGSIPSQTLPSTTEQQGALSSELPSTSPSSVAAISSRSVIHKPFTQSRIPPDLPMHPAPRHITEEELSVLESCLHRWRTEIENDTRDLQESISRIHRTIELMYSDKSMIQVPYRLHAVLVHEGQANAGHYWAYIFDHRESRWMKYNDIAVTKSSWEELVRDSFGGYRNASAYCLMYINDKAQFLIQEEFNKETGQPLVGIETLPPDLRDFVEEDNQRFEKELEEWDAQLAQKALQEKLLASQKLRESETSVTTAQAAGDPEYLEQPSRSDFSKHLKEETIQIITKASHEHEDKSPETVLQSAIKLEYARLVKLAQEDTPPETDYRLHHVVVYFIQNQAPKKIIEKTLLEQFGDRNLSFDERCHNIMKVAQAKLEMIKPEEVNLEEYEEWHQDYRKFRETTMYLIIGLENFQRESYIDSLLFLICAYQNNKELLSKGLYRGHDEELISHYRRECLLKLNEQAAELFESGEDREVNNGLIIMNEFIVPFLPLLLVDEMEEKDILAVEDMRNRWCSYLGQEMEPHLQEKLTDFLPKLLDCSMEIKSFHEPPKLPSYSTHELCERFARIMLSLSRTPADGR
Summary of the method: as §1

USP28 = target: T3, USP28 (UniProt Q96RU2)
T3 sequence (whole entry): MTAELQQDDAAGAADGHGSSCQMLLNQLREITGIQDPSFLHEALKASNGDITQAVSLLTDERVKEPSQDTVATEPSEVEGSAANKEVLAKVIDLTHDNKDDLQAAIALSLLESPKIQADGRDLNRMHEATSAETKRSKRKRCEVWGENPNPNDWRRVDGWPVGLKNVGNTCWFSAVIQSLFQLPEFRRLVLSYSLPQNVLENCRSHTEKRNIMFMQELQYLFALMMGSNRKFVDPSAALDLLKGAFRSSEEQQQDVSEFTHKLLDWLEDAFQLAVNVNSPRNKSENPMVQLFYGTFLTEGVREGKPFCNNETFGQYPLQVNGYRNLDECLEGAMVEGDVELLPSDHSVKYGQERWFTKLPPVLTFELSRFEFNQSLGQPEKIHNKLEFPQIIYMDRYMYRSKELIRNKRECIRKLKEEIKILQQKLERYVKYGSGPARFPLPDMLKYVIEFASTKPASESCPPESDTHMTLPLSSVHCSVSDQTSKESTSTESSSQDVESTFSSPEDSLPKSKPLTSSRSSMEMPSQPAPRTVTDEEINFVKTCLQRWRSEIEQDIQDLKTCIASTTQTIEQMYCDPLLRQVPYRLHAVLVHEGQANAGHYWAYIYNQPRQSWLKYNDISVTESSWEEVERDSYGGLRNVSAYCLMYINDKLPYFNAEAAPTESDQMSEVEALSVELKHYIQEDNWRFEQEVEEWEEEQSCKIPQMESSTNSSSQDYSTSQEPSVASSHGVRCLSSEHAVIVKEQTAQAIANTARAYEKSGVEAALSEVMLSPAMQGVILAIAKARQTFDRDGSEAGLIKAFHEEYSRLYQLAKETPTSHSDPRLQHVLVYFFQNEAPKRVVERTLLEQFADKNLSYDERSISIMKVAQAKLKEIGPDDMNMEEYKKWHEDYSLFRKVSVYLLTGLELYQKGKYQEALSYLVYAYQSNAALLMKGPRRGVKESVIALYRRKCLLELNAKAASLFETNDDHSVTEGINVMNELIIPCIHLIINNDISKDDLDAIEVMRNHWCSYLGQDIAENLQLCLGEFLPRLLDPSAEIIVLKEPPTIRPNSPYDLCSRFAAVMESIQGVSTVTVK
Summary of the method: as §1

Measured: log2 ratio of Biotin-Ahx-Ub-VS probe labelling

Chain of USP24 (Q9UPU5 whole entry): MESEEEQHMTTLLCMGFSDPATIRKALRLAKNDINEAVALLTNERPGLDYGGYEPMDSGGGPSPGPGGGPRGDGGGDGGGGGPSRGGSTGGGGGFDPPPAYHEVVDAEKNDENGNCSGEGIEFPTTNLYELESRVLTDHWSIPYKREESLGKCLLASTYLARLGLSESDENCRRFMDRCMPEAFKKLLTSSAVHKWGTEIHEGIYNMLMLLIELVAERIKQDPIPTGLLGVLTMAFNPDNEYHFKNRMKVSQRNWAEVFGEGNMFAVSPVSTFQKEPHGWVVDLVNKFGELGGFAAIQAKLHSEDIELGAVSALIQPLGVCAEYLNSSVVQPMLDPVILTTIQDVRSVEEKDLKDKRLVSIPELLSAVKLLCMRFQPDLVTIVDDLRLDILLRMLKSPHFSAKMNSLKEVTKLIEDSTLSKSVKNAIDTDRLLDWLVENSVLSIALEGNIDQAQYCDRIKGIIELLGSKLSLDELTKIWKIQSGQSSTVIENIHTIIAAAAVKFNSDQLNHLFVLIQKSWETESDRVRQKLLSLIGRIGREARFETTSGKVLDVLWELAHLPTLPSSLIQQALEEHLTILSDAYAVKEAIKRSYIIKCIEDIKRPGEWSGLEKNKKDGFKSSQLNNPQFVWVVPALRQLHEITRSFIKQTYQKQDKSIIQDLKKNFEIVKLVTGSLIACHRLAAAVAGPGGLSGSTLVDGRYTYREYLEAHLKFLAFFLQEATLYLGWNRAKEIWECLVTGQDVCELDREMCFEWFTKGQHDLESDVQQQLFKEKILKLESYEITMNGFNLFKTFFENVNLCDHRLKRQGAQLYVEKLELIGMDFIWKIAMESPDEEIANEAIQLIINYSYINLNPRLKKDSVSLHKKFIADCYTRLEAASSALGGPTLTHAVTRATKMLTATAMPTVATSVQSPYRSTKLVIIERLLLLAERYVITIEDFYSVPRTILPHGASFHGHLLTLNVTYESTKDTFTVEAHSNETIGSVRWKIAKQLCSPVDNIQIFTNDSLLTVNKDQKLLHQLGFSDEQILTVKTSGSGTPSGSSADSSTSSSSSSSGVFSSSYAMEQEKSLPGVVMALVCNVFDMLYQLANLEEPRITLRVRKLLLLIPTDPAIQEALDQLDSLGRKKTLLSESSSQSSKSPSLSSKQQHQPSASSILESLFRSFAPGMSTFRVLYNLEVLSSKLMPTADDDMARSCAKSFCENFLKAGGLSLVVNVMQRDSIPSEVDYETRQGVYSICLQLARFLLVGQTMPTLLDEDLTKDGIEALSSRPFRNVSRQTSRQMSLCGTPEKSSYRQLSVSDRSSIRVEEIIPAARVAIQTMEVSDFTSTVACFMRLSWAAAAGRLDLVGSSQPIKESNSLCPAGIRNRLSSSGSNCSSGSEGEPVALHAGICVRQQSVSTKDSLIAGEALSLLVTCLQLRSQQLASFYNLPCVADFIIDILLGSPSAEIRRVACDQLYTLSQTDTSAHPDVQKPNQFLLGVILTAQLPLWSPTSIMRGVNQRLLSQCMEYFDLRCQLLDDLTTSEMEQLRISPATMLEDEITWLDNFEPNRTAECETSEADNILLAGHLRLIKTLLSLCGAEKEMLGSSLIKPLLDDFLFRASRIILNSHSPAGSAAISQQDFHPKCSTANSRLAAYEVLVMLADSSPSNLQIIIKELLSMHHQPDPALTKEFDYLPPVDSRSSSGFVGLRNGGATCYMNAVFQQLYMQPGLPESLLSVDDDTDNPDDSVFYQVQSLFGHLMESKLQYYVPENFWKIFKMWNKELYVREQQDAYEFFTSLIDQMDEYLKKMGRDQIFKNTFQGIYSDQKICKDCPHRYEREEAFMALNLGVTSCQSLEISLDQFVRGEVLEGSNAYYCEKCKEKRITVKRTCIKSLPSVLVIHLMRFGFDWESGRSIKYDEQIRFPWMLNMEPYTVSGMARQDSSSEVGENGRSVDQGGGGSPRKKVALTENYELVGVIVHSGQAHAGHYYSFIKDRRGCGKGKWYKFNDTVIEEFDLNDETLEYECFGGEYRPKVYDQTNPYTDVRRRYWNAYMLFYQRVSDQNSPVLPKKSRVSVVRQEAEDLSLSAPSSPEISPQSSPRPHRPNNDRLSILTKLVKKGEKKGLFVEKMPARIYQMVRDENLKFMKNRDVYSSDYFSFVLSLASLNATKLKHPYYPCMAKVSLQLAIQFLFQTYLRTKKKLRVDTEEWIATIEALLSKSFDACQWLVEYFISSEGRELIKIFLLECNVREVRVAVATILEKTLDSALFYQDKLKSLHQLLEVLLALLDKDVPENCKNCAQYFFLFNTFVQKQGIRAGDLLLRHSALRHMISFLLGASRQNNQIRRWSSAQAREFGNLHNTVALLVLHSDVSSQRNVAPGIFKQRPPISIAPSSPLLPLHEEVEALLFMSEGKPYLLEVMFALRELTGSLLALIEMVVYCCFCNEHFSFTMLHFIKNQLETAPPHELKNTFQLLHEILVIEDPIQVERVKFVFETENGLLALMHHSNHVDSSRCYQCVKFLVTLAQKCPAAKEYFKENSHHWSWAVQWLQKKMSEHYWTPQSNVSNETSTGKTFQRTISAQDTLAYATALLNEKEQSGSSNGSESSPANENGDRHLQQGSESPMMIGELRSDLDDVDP

O=C(CCl)N1CCC(C(=O)N2CCCCCC2)CC1
inactive: USP19 -0.129 | USP24 -0.141 | USP25 -0.0854 | USP28 -0.307
